# Test results from PubChem BioAssay AID1159580 (chemical genetic matrix, 2015).
# Out of some 5,500 compounds screened, about 2,000 (36%) were called active. Another 18% or so got no clear call; they are omitted. The list shows a part of the results. A number with no mark means an inactive call. Rule as the data show it: active = normalized growth mostly below about 0.91 (no sharp cut-off); inconclusive = no clear call, values can overlap the other calls; inactive = mostly above about 0.92.
# Test: chemical genetic growth profiling, strain panel (AID 1159580);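 also: tested at 20 µM; growth read once vehicle control cultures reached saturation at 30 °C; 1 = growth at the plate median or of vehicle wells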
# Details: S. cerevisiae deletion strains, growth OD
compound,measurement,setting,value
Cc1nc(-c2cccnc2)nc(NCc2ccccc2)c1Cl,normalized growth,"locus YAR019C, strain CDC15, stronger effect = lower value",0.943
same,normalized growth,"locus YBL105C, strain PKC1, stronger effect = lower value",0.945
same,normalized growth,"locus YBR135W, strain CKS1, stronger effect = lower value",0.941
same,normalized growth,"locus YBR136W, strain MEC1, stronger effect = lower value",0.919
same,normalized growth,"locus YBR160W, strain CDC28, stronger effect = lower value",0.955
same,normalized growth,"locus YDL017W, strain CDC7, stronger effect = lower value",0.943
same,normalized growth,"locus YDL028C, strain MPS1, stronger effect = lower value",0.926
same,normalized growth,"locus YDL101C, strain DUN1, stronger effect = lower value",0.938
same,normalized growth,"locus YDL108W, strain KIN28, stronger effect = lower value",0.924
same,normalized growth,"locus YDL132W, strain cdc53, stronger effect = lower value",0.939
same,normalized growth,"locus YDL214C, strain PRR2, stronger effect = lower value",0.866
same,normalized growth,"locus YDR052C, strain DBF4, stronger effect = lower value",0.945
same,normalized growth,"locus YDR054C, strain cdc34, stronger effect = lower value",0.933
same,normalized growth,"locus YDR226W, strain ADK1, stronger effect = lower value",0.951
same,normalized growth,"locus YDR477W, strain SNF1, stronger effect = lower value",0.887
same,normalized growth,"locus YER123W, strain YCK3, stronger effect = lower value",0.784
same,normalized growth,"locus YER133W, strain GLC7, stronger effect = lower value",0.853
same,normalized growth,"locus YFL009W, strain cdc4, stronger effect = lower value",0.932
same,normalized growth,"locus YFL029C, strain CAK1, stronger effect = lower value",0.941
same,normalized growth,"locus YFR003C, strain YPI1, stronger effect = lower value",0.943
same,normalized growth,"locus YFR019W, strain FAB1, stronger effect = lower value",0.946
same,normalized growth,"locus YFR028C, strain CDC14, stronger effect = lower value",0.931
same,normalized growth,"locus YGR040W, strain KSS1, stronger effect = lower value",0.841
same,normalized growth,"locus YGR052W, strain FMP48, stronger effect = lower value",0.937
same,normalized growth,"locus YGR092W, strain DBF2, stronger effect = lower value",0.8
same,normalized growth,"locus YHR030C, strain SLT2, stronger effect = lower value",0.936
same,normalized growth,"locus YHR079C, strain IRE1, stronger effect = lower value",0.887
same,normalized growth,"locus YHR082C, strain KSP1, stronger effect = lower value",0.935
same,normalized growth,"locus YHR205W, strain SCH9, stronger effect = lower value",0.886
same,normalized growth,"locus YIL147C, strain SLN1, stronger effect = lower value",0.929
same,normalized growth,"locus YJL095W, strain BCK1, stronger effect = lower value",0.923
same,normalized growth,"locus YJL128C, strain PBS2, stronger effect = lower value",0.907
same,normalized growth,"locus YJL157C, strain FAR1, stronger effect = lower value",0.877
same,normalized growth,"locus YJR016C, strain ILV3, stronger effect = lower value",0.935
same,normalized growth,"locus YJR066W, strain TOR1 (second series), stronger effect = lower value",0.884
same,normalized growth,"locus YJR066W, strain TOR1, stronger effect = lower value",0.922
same,normalized growth,"locus YKL048C, strain ELM1, stronger effect = lower value",0.94
same,normalized growth,"locus YKL067W, strain YNK1, stronger effect = lower value",0.89
same,normalized growth,"locus YKL101W, strain HSL1, stronger effect = lower value",0.892
same,normalized growth,"locus YKL193C, strain SDS22, stronger effect = lower value",0.937
same,normalized growth,"locus YKL203C, strain TOR2, stronger effect = lower value",0.923
same,normalized growth,"locus YLR113W, strain HOG1, stronger effect = lower value",0.846 (active)
same,normalized growth,"locus YLR133W, strain CKI1, stronger effect = lower value",0.913
same,normalized growth,"locus YLR403W, strain SFP1, stronger effect = lower value",0.849
same,normalized growth,"locus YML070W, strain DAK1, stronger effect = lower value",0.847
same,normalized growth,"locus YMR001C, strain CDC5, stronger effect = lower value",0.938
same,normalized growth,"locus YMR205C, strain PFK2 (second series), stronger effect = lower value",0.897
same,normalized growth,"locus YMR277W, strain FCP1, stronger effect = lower value",0.943
same,normalized growth,"locus YNL006W, strain LST8, stronger effect = lower value",0.954
same,normalized growth,"locus YNL020C, strain ARK1, stronger effect = lower value",0.885
same,normalized growth,"locus YNL161W, strain CBK1, stronger effect = lower value",0.952
same,normalized growth,"locus YNL183C, strain NPR1, stronger effect = lower value",0.898
same,normalized growth,"locus YNL207W, strain RIO2, stronger effect = lower value",0.922
same,normalized growth,"locus YNL222W, strain SSU72, stronger effect = lower value",0.942
same,normalized growth,"locus YNL307C, strain MCK1 (second series), stronger effect = lower value",0.899
same,normalized growth,"locus YOL078W, strain AVO1, stronger effect = lower value",0.941
same,normalized growth,"locus YOL136C, strain PFK27, stronger effect = lower value",0.877
same,normalized growth,"locus YOR061W, strain CKA2, stronger effect = lower value",0.89
same,normalized growth,"locus YOR119C, strain RIO1, stronger effect = lower value",0.889
same,normalized growth,"locus YOR231W, strain MKK1, stronger effect = lower value",0.9
same,normalized growth,"locus YOR329C, strain SCD5, stronger effect = lower value",0.948
same,normalized growth,"locus YPL031C, strain PHO85, stronger effect = lower value",0.82
same,normalized growth,"locus YPL153C, strain RAD53, stronger effect = lower value",0.841
same,normalized growth,"locus YPL204W, strain HRR25, stronger effect = lower value",0.856
same,normalized growth,"locus YPL209C, strain IPL1, stronger effect = lower value",0.942
same,normalized growth,"locus YPL256C, strain CLN2, stronger effect = lower value",0.908
same,normalized growth,"locus YPR025C, strain CCL1, stronger effect = lower value",0.951
same,normalized growth,"locus YPR106W, strain ISR1, stronger effect = lower value",0.953
same,normalized growth,"locus YPR111W, strain DBF20, stronger effect = lower value",0.942
same,normalized growth,"strain NNK1, stronger effect = lower value",0.94
same,normalized growth,"strain TSCII, stronger effect = lower value",0.934
